Results published in PubChem BioAssay AID743279 (National Center for Advancing Translational Sciences (NCATS), 2014).
About 17,000 (4.7%) of roughly 360,000 compounds were called active. Not shown: some 5% with an inconclusive outcome. The list comes from a sample in which actives are over-represented; it also holds similar structures and randomly drawn compounds. Unmarked numbers belong to inactive results. No stated cut-off is given here; in the data, active means activity change below about -50%; inconclusive means mostly about -30% to -49%; inactive means weaker than that.

test: qHTS for Inhibitors of Inflammasome Signaling: IL-1-beta AlphaLISA Primary Screen; details: THP-1 LPS/ATP IL-1B secretion, 16 h; at 57.5 µM, stronger effect = lower value
In short: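 Secreted IL-1B measured by AlphaLISA bead assay after 16 h compound exposure of THP-1 cells; compounds (final up to 57.5 uM) added 1 h before LPS (250 ng/mL) and ATP (1.25 mM) stimulation; lower signal means less secretion.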
On the % scale 0 is the no-effect control and ±100 the full control effect.

SMILES | activity change
OCCN1CCN(c2nnc(-c3ccccc3)c3ccccc23)CC1 | 23.6%
O=C1OC(Oc2ccc(Br)cc2)(c2ccccc2)c2ccccc21 (stereo unspecified) | -13.8%
CCC(C)(C)NC(=O)CN(Cc1cccs1)C(=O)CNS(=O)(=O)c1ccc(F)cc1 | 4.73%
C=CCOc1ccc(/C=C/C(=O)OC(C)C(=O)Nc2ccc(NC(C)=O)cc2)cc1 (stereo unspecified) | -0.196%
CN(CCc1ccccc1)C(=O)c1cccc(NC(=O)Cc2cccc(NC(=O)C3CCCN(C(=O)CCc4ccccc4)C3)c2)c1 (stereo unspecified) | -21.4%
COc1cccc(-c2cc(NC(C)=O)c3ncc(-c4cccc(C(C)=O)c4)n3c2)c1 | 7.02%
Cn1c(=O)c2c(nc(SCC(=O)Nc3ccccc3N3CCCCC3)n2C)n(C)c1=O | -57.3% (active)
O=C(O)C1CCCN1c1nc(Cl)ccc1[N+](=O)[O-] (stereo unspecified) | -1.43%
CC(C)(C)S(=O)(=O)N1Cc2cc(CO)cc(CCO)c2[C@H]1CCO | 8.29%
Cc1cccc(NC(=O)c2nc(S(=O)(=O)Cc3ccccc3)ncc2Cl)c1 | -103% (active)
COc1cccc(NC(=O)CN(C)C(=O)c2cc(Cl)nc3ccccc23)c1 | 17.2%
CCCc1[nH]nc2c1C(c1ccc(OC)c(Cn3nc(C)c(Br)c3C)c1)C(C#N)=C(N)O2 (stereo unspecified) | -67% (active)
CSc1ccc(CN2C(=O)NC3(CCCCCC3)C2=O)cc1 | -60.4% (active)
CO/N=C/c1ccc(N2CCN(C(=O)c3cccc(Cl)c3)CC2)c([N+](=O)[O-])c1 | -16.9%
CCCCn1c(SCC(=O)NCC2CCCO2)nc2ccc(N3CCOCC3)cc2c1=O (stereo unspecified) | -7.71%
Cc1nc2ccccc2nc1N/N=C/c1ccc(O)cc1O | 144%
Nc1cccc(-c2cc(-c3ccccc3)nc(-c3cccc(N)c3)n2)c1 | -9.31%
CNc1nc(Nc2ccc(C)c(Cl)c2)nc(N)c1[N+](=O)[O-] | -21.8%
O=C(CSc1nc(Nc2ccccc2)nc(N2CCOCC2)n1)Nc1cc(Cl)ccc1O | -58.1% (active)
Cc1ccccc1N/N=C/c1ccc(N2CCOCC2)cc1 | 0.147%
COc1cc(NC(=O)c2cc(-c3ccc(F)cc3OC(C)C)n[nH]2)cc(OC)c1OC | -6.74%
COCc1[nH]nc2c1C(C1C=CCCC1)C(C#N)=C(N)O2 (stereo unspecified) | -72.1% (active)
CCOCCCn1c(NN)nc2ccccc2c1=O | -13.8%

SMILES | activity change
COc1ccc(-n2cc(CN(C)Cc3n[nH]c(=O)[nH]3)c(-c3cccc(F)c3)n2)cc1 | -3.96%
O=C(COc1ccc2ccccc2c1)N1CCN(C(=O)c2cccs2)CC1 | -11.7%
O=S1(=O)C[C@@H](N2CCN(CCO)CC2)[C@H](COCc2ccccc2)N1 | -19.7%
CCCC(=O)N1CCC1(C)C(=O)NCc1ccc(C(C)C)cc1 (stereo unspecified) | -18%
CCOC(=O)CSc1nc(N2CCOCC2)c2c(c1C#N)CC(C(C)C)OC2 (stereo unspecified) | 56.1%
Cc1ccc2c(c1)c1ncnc(N3CCc4ccccc4C3)c1n2C | -19.9%
COc1ccc(OCC(O)CNC(=O)Nc2ccc(Cl)cc2)cc1 (stereo unspecified) | 5.19%
COC(=O)c1cc2c(N)c(C(=O)c3ccc(Cl)cc3)sc2nc1C(OC)OC | -7.51%
Clc1c(OCCCn2ccnc2)ccc2ccccc12 | -77% (active)
CCN(CC)C(=O)c1sc(NC(=O)c2ccco2)c(C#N)c1C | -26.1%
CC1(C)CC(=O)C=C(c2ccccc2CO)C1=O | 22.9%
CCOP(=O)(OCC)C(Cc1ccccc1)N=C(c1ccccc1)c1ccccc1 (stereo unspecified) | -2.56%
CCOC(=O)Nc1ccc(S(=O)(=O)N(C)C(C)C)cc1 | 24%
COC(=O)[C@@]1(Cc2ccc(OC)cc2)[C@H]2c3cc(C(=O)N4CCCC4)n(Cc4ccc(OC(F)(F)F)cc4)c3C[C@H]2CN1C(=O)c1ccccc1 | 0%
CCOc1ccccc1NS(=O)(=O)c1c[nH]c(C(=O)OC)c1 | 5.96%
CCN1C[C@@H]2[C@@H]3C(=O)N(Cc4ccccc4)C(=O)[C@@H]3[C@](C)(C1=O)N2C(=O)c1ccc(C(C)(C)C)cc1 | 0%
COc1ccc(CCNc2nc3ccc(C)cc3n3cnnc23)cc1OC | 13.3%
Cc1cc(NC(=O)COc2ccc([N+](=O)[O-])cc2)no1 | -22.5%
Cc1onc(C(=O)Nc2ccc3c(c2)OCO3)c1[N+](=O)[O-] | -7.05%
S=C(NN=C1CCN(Cc2ccccc2)CC1)NC1CCCCC1 | 0%
Cn1cnnc1SCC(=O)Nc1ccc(N2CCOCC2)cc1 | 19.7%
O=c1nc(NO)ccn1C1CCCO1 (stereo unspecified) | 13.7%
O=C(CCC(=O)OCc1ccc(Cl)cc1)Nc1ccccc1 | 15%

SMILES | activity change
CC(C)(C)c1nnc2sc(SCC(O)=C(C#N)c3nc4ccccc4[nH]3)nn2c1=O | 20.2%
O=C(NC1CCCCC1)c1ccc(CNc2c(N3CCOCC3)c(=O)c2=O)cc1 | -13.2%
O=S(=O)(c1ccc(Br)cc1)c1nc(-c2ccccc2)oc1NCc1cccnc1 | -18.2%
Nc1ccccc1Sc1cc(Cl)nnc1Cl | 4.28%
CCOc1c(OC)cc(C2C(C#N)=C(N)Oc3n[nH]c(-c4ccncc4)c32)cc1OC (stereo unspecified) | 25.5%
N#C/C(=C(\O)C(F)(F)F)c1nnc2n1CCCCC2 | 11.5%
COc1cc(OC)c(C(=O)NNC(=O)c2ccc(NS(=O)(=O)c3cccs3)cc2)cc1OC | -0.853%
CC(C)CC(=O)Nc1ccc(Cc2ccncc2)cc1 | -7.35%
NS(=O)(=O)c1ccc(NC(=S)Nc2ccc(Br)c(Cl)c2)cc1 | -89% (active)
Cc1ccc(S(=O)(=O)NN=C2CC(C)(C)CC(=O)C2(C)C)cc1 | 0.854%
Cc1cnc(NC(=O)C2CCCC2)s1 | -15.9%
O=C(CO/N=C/c1ccc(OC(F)F)cc1)NCc1ccc(F)cc1 | -66.2% (active)
COc1cccc(CNc2nc(NCc3ccccc3OC)nc3ccsc23)c1 | -75.5% (active)
Cc1ccc(C(=O)NC(C)C(c2cccs2)N2CCOCC2)cc1C (stereo unspecified) | -9.25%
Cc1ccc(-n2nc(C)c(/C=N/NC(=O)c3cccs3)c2Cl)cc1 | -8.79%
O=C(c1ccc(CSc2ccccc2)cc1)N1CCCCCC1 | -19.7%
Cc1ccnc(-n2sc3ccccc3c2=O)n1 | -95.9% (active)
COc1ccc2sc(-c3ccc(N(C)C)cc3)c(C#CCO)c2c1 | -3.05%
COC(=O)CCc1sc(Nc2ccc(Br)cc2)nc1-c1ccc(OC)cc1 | -13.7%
CC(=O)NCC(=O)N1CCCC(C(=O)c2ccc3c4c(cccc24)CC3)C1 (stereo unspecified) | -13.3%
NC(=O)c1ncn([C@@H]2O[C@H](CNCc3cnc(N4CCOCC4)s3)[C@@H](O)[C@H]2O)n1 | 17.3%
COc1cccc(CNC(=O)[C@@H]2CCCN2C(=O)[C@@H]2CCCN2C(=O)c2ccccc2)c1 | 0%
COc1cc(CNC2CCCC2)c(Br)cc1OCc1ccccc1 | -92.7% (active)

SMILES | activity change
COc1nc(N=C(N)N)nc2c(C)cccc12 | -63.3% (active)
CCC(=O)Nc1ccc2c(c1)nc(CCN1CCN(c3ccccn3)CC1)n2C | -3.98%
COc1ccc(Cn2c(C)c(C)c(C#N)c2NC(=O)Nc2ccc(F)cc2)cc1 | 31.5%
COc1ccc(-c2ccc(CN3C(CC(C)C)C(=O)N(Cc4cn(CC5CCCCC5)nn4)CCS3(=O)=O)cc2)cc1 (stereo unspecified) | 18.2%
O=c1[nH]c(NCCO)nnc1Cc1ccc(Cl)cc1 | -0.873%
O=C(CSc1ncn[nH]1)Nc1ccc(Br)cc1Br | -53.6% (active)
Cc1ccc2nc(N(CCN(C)C)C(=O)C3=COCCO3)sc2c1 | -6.05%
CC1CC(C)CN(CC(=O)N2c3ccccc3CCc3ccccc32)C1 (stereo unspecified) | -6.12%
COc1cccc2cc(-c3cc(=O)oc4cc(C)c(O)cc34)oc12 | 0.212%
Cc1ccc(S(=O)(=O)N(C)c2ccc(OCC(=O)NC3=NCCS3)cc2)cc1 | 23%
CCCC[C@@H]1CN=C(N)N1CCCC | 15.9%
N=c1n(Cc2ccc(Cl)cc2)c2ccccc2n1CC(O)c1ccco1 (stereo unspecified) | -59.8% (active)
COc1ccc(CCc2nnc(CCC(=O)NCc3cnn(-c4ccccc4C)c3)o2)cc1 | 0%
COc1ccc(C(C[N+](=O)[O-])n2nc(C)cc2C)cc1 (stereo unspecified) | -102% (active)
Cn1c(=O)c([N+](=O)[O-])c(Oc2ccccc2)c2ccccc21 | -86.4% (active)
Cc1cc2c(cc1C)NC1(C[C@H]3CCC(=O)N4CC[C@@H](C1)[C@@H]34)C(=NC(C)(C)CC(C)(C)C)N2 (stereo partly specified) | 1.01%
O=C(COC(=O)c1ccc(O)cc1O)NC(=O)c1ccccc1 | 13.5%
N=C1C(c2nc3ccccc3s2)=C(O)CN1NC(=O)c1ccc([N+](=O)[O-])cc1 | -90.6% (active)
O=C(/C=C/c1cn(-c2ccccc2)nc1-c1ccc2c(c1)OCCO2)NCCCN1CCOCC1 | -92.2% (active)
C=CCOc1c(Br)cc(/C=N\n2nnnc2N)cc1OC | 0%
CC(=O)N1CCN(S(=O)(=O)c2c(F)cc(F)c(Cl)c2F)CC1 | -92.4% (active)
c1ccc2c(C[n+]3csc4ccccc43)cccc2c1 | -14.6%
